Data: PubChem BioAssay (NCI)
Values joined by “and” are separate entries in the source; they are usually repeats but may differ in a detail not shown here. Equal entries are not always repeated. Compounds without any hit were thinned out: in the full panel of roughly 79,000, 15% have a hit. Cut-off read from the data, not from the text of the source: active = growth inhibition above about 70%; inactive = the rest.

Assays:
[1] = NCI Yeast Anticancer Drug Screen. Data for the rad50 strain (AID 155);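 note: 0% = growth of vehicle-only cultures of the same strain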; settings: S. cerevisiae rad50 strain growth inhibition, stronger effect = higher value; at 50.0 µM unless noted
Method in brief: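 Genetically altered yeast (DNA repair pathway); compound treatment; growth inhibition vs vehicle ctrl.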

[2] = NCI Yeast Anticancer Drug Screen. Data for the mec2-1 strain (AID 157); settings: S. cerevisiae mec2-1 strain, stronger effect = higher value; at 50.0 µM unless noted
Method in brief: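 Test agents were screened against the mec2-1 yeast strain, with defined DNA repair or cell cycle alteration. Growth was scored as inhibition against vehicle-only controls.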

[3] = NCI Yeast Anticancer Drug Screen. Data for the sgs1 mgt1 strain (AID 161);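 note: 0% = growth of cultures given vehicle only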; settings: S. cerevisiae sgs1 mgt1 strain, stronger effect = higher value; at 50.0 µM unless noted
Method in brief: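 Read-out: growth inhibition vs vehicle controls. Cells: mutant yeast strain deficient in DNA damage repair.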

[4] = NCI Yeast Anticancer Drug Screen. Data for the cln2 rad14 strain (AID 165);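 note: 0% = growth equal to vehicle treated cultures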; settings: S. cerevisiae cln2 rad14 strain, stronger effect = higher value; at 50.0 µM unless noted
Method in brief: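 Growth of compound-exposed yeast (cln2 rad14 genotype) measured and expressed as inhibition relative to vehicle.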

[5] = NCI Yeast Anticancer Drug Screen. Data for the bub3 strain (AID 167); settings: S. cerevisiae bub3 mutant strain, stronger effect = higher value; at 50.0 µM unless noted
Method in brief: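 Yeast carrying a defined mutation is treated with each compound, and growth is compared with that of vehicle-exposed cells to give inhibition.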

[6] = NCI Yeast Anticancer Drug Screen. Data for the mlh1 rad18 strain (AID 175); settings: S. cerevisiae mlh1 rad18 strain growth inhibition, stronger effect = higher value; at 50.0 µM unless noted
Method in brief: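 In this whole-cell yeast screen, a strain with altered DNA damage repair is challenged with compound, and its growth is measured against matched vehicle-treated controls.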

Measured: growth inhibition

Fc1cccc(C(Nc2nncs2)Nc2nncs2)c1F
inactive: [1] 5.5% | [2] 8.95% | [3] 29.8% | [4] -1.2% | [5] 5.15% | [6] 28.2%

Cc1cc(C)c(F)c(C)c1F
inactive: [1] -7.95% | [2] -4.6% | [3] -5.45% | [4] -15.8% | [5] 5.9% | [6] -2.3%

Nc1ncc2c(n1)-c1ccccc1OC2
inactive: [1] -29.5% | [2] 2.8% | [3] -12.4% | [4] -1.4% | [5] -20.9% | [6] -10.4%

Cc1cc2ccccc2cn1
inactive: [1] 1% and 29.1% | [2] -23.1% and 16.6% | [3] 5.55% and 19.2% | [4] -30.6% and -34.1% | [5] 5.95% and 10.8% | [6] 4.75% and 24.6%

Cn1nc2ccc3nccc(N4CCN(CCO)CC4)c3c2n1
inactive: [1] -25.6% | [2] -6.9% | [3] -21.6% | [4] -17.1% | [5] -8.45% | [6] -15%

O=C(/C(=C1\SS/C(=C(/C(=O)c2ccccc2)c2ccccc2)S1)c1ccccc1)c1ccccc1
inactive: [1] 34.6% | [2] 14.6% | [3] 17.7% | [4] 7.3% | [5] 5.75% | [6] 6.45%

Cc1c2c(c(C)c3c1C(=O)c1cc4c(cc1C3=O)OCO4)OCO2
inactive: [1] -9.1% | [2] -4.35% | [3] -5.35% | [4] -4.7% | [5] -31.9% | [6] -15.4%

CC(N)(CC(O)(C(F)(F)Cl)C(F)(F)Cl)C(=O)O (centres undefined)
inactive: [1] -48.1% | [2] -37.7% | [3] -33.4% | [4] -9.25% | [5] -13.7% | [6] -28.8%

COc1ccc(Cl)cc1N
inactive: [1] -14.3% and 17.1% | [2] -15.6% and -4% | [3] -12.7% and -2.8% | [4] 8.35% and 22.1% | [5] 3.25% and -3.2% | [6] -7.55% and 16.1%

CC1=C(C(=O)OC(C)(C)C)C(c2ccc([N+](=O)[O-])cc2)C(C(=O)OC(C)(C)C)=C(C)N1
inactive: [1] 0.2% | [2] -4.9% | [3] 3.85% | [4] 12.2% | [5] -12.8% | [6] 15.4%

COc1cc(C(C)=O)ccc1OCOc1ccc(C(C)=O)cc1OC
inactive: [1] -4.65% | [2] -23.6% | [3] -3.7% | [4] -43% | [5] 5.95% | [6] -5.55%

O=C(OC(C1COCO1)C(O)C1COCO1)c1ccccc1 (centres undefined)
inactive: [1] 5.65% | [2] -8.85% | [3] 9.05% | [4] -1.85% | [5] 28.4% | [6] 17.4%

Cc1ccc(NC(=O)c2c(Br)c(Br)c(Br)c(Br)c2C(=O)O)cc1Cl
inactive: [1] -1.75% | [2] -5.5% | [3] -8.6% | [4] -22.4% | [5] 2.9% | [6] -9.25%

Cc1ccc2ccccc2c1CN(C)C
inactive: [1] 4.7% | [2] -1.05% | [3] -8.6% | [4] -61% | [5] -3.45% | [6] -12.7%

CCOC(=O)c1cc([N+](=O)[O-])cnc1C
inactive: [1] 5.8% | [2] 10% | [3] -1.7% | [4] 0.4% | [5] 8.45% | [6] 2.4%

O=C(NC12CC3CC(CC(C3)C1)C2)C(=O)c1c[nH]c2ccc([N+](=O)[O-])cc12
inactive: [1] -17.4% | [2] -25.1% | [3] -50.6% | [4] -9.85% | [5] -15.1% | [6] -31.9%

Cc1ccc(C(=O)OCC(C)C)s1
inactive: [1] -6.6% | [2] 1.35% | [3] -25.8% | [4] -40.8% | [5] -6.55% | [6] 13.4%

CCOC(=O)C(NC(=O)CC)(Nc1ccc(S(=O)(=O)Nc2nc(C)cc(C)n2)cc1)C(F)(F)F (centres undefined)
inactive: [1] -5.6% | [2] -3.4% | [3] 8.55% | [4] 21.6% | [5] 2.5% | [6] 7.65%

N=C1OCCN1/N=C/c1ccc([N+](=O)[O-])o1
inactive: [1] 33.4% | [2] -2.3% | [3] 66.8% | [4] -3.5% | [5] 20.6% | [6] 52.2%

Clc1nc2n(c1/C=C/c1cccs1)CCS2
inactive: [1] 28.4% | [2] 23.2% | [3] 56.4% | [4] 13.9% | [5] 20.6% | [6] 59.5%

CC(=O)Oc1cc(S(=O)(=O)Nc2n[nH]c(N)n2)c(S)cc1Cl
inactive: [1] -22.8% | [2] -18.3% | [3] -1.2% | [4] 11.7% | [5] -9.55% | [6] 8.45%

CC(=O)Nc1cc(C(=O)Nc2cc(C(=O)Nc3cc(C(=O)Nc4cc(C(=O)Nc5cc(C(=O)NCCC(=O)NCCCN(C)C)n(C)c5)n(C)c4)n(C)c3)n(C)c2)n(C)c1
inactive: [1] 9.7% | [2] -41.5% | [3] -18.6% | [4] -4% | [5] -31.9% | [6] -37.8%

CC(=O)NCC(C)NC(C)=O (centres undefined)
inactive: [1] -16.6% and -6.55% | [2] -37.4% and -15.4% | [3] -34.2% and -27.1% | [4] -6.75% and 7.7% | [5] -14.8% and -2.45% | [6] -15.2% and 8.1%

O=S(=O)([O-])[O-].O=c1[nH]cnc2[nH]ncc12.O=c1[nH]cnc2[nH]ncc12.[Zn+2]
inactive: [1] -26.2% | [2] 4.15% | [3] -15.9% | [4] 3.65% | [5] -20.8% | [6] -17.6%

CC(=O)Nc1c(N)c2ccccc2c2ccccc12
inactive: [1] -4.2% | [2] -13.9% | [3] -22.7% | [4] 1.75% | [5] -4.5% | [6] -12.2%

Cc1cc(=O)c2c(o1)C(=O)c1occc1C2=O
inactive: [1] -9.5% | [2] -34.5% | [3] -3.9% | [4] 5.85% | [5] -6.1% | [6] -13%

CCCCCCCC[n+]1ccc(C#N)cc1
inactive: [1] 11.7% | [2] 4% | [3] 14.3% | [4] 15.9% | [5] 5.65% | [6] 19%

Cc1cc(N(CCC#N)CCC#N)ccc1N=Nc1ccc(S(N)(=O)=O)cc1
inactive: [1] -39.6% | [2] -9.45% | [3] -12.4% | [4] 3.65% | [5] 0.55% | [6] 0.8%

N=c1oc2ccc(Cl)cc2cc1C(=O)Nc1ccccc1
inactive: [1] 32.2% | [2] 32.7% | [3] -10.6% | [4] 14.1% | [5] 15.6% | [6] -35%

O=C(C/C(=N/O)c1ccccc1)c1ccccc1
inactive: [1] -14.7% | [2] -4.65% | [3] -8.5% | [4] 15.4% | [5] 5.35% | [6] -1.8%

COc1c(OC(C)=O)ccc(/C=C2\N=C(C)OC2=O)c1[N+](=O)[O-]
inactive: [1] -8.3% | [2] -4.75% | [3] 5.25% | [4] 16.5% | [5] 11.1% | [6] 9.2%

CC(O)CCC(=O)c1nc2ccccc2s1 (centres undefined)
inactive: [1] -14.4% | [2] 19.2% | [3] 5.95% | [4] -6.3% | [5] 4.95% | [6] 3.5%

CC1=Nc2ccc([N+](=O)[O-])cc2C1(C)C
inactive: [1] -0.35% | [2] 5.1% | [3] -7.55% | [4] -2.15% | [5] -16.1% | [6] -5.45%

COC(=O)C(C)(C)C(C)=O
inactive: [1] -40% | [2] -47.1% | [3] -37.5% | [4] 7.5% | [5] -26.9% | [6] -30.4%

Cn1c2ccc(Cl)cc2c2ccc3c(c21)C(=O)C=CC3=O
inactive: [1] -21.9% | [2] -33% | [3] -18.3% | [4] 14.2% | [5] -25.2% | [6] -8.05%

Cc1nc2[nH]c(=O)[nH]c(=O)c2s1
inactive: [1] -5.65% | [2] 4.15% | [3] -1.25% | [4] -6.6% | [5] -10.8% | [6] -2.35%

C=CCN(CC=C)C(=O)Nc1cccc(C)c1
inactive: [1] -27.2% | [2] -43.9% | [3] 1.3% | [4] -3.15% | [5] -2.6% | [6] -21%

COc1ccc(C(=O)CC(c2ccccc2)C(C#N)c2ccccc2)cc1 (centres undefined)
inactive: [1] 1.8% and -5.7% | [2] 5.6% and -8.55% | [3] -6.2% and 26.1% | [4] -107% and -72.5% | [5] 8.95% and -5.05% | [6] -7% and 8.5%

CCCCCC(=O)CC(=O)C(CC)CC
inactive: [1] 16.4% | [2] 12.9% | [3] -1.55% | [4] 1.35% | [5] 6.5% | [6] 12.9%
